# Data as given in PubChem BioAssay AID1159580 (chemical genetic matrix, 2015).
# Screen size: about 5,500 compounds; about 2,000 (36%) were called active. About 18% were inconclusive and are not listed. The list shows a part of the results. Unmarked numbers belong to inactive results. Cut-off read from the data, not from the text of the source: active = normalized growth mostly below about 0.91 (no sharp cut-off); inconclusive = no clear call, values can overlap the other calls; inactive = mostly above about 0.92.
# Assay: chemical genetic growth profiling, strain panel (AID 1159580);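 note: tested at 20 µM; growth read once vehicle control cultures reached saturation at 30 °C; 1 = growth at the plate median or of vehicle wells; lower values mean less growth of the strain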
# Conditions: growth OD
smiles,measurement,setting,value
CC(C)=CCC1=C(O)c2ccccc2C(=O)C1=O,normalized growth,"S. cerevisiae deletion strains, locus YJR075W, strain HOC1, stronger effect = lower value",1.03
same,normalized growth,"S. cerevisiae deletion strains, locus YKL009W, strain mrt4, stronger effect = lower value",0.945
same,normalized growth,"S. cerevisiae deletion strains, locus YKL068W, stronger effect = lower value",0.887 (active)
same,normalized growth,"S. cerevisiae deletion strains, locus YKL085W, strain MDH1 (second series), stronger effect = lower value",0.884 (active)
same,normalized growth,"S. cerevisiae deletion strains, locus YKL085W, strain MDH1, stronger effect = lower value",0.884 (active)
same,normalized growth,"S. cerevisiae deletion strains, locus YKL160W, strain elf1, stronger effect = lower value",0.741 (active)
same,normalized growth,"S. cerevisiae deletion strains, locus YKL190W, strain CNB1, stronger effect = lower value",0.951
same,normalized growth,"S. cerevisiae deletion strains, locus YKR001C, strain vps1, stronger effect = lower value",0.788 (active)
same,normalized growth,"S. cerevisiae deletion strains, locus YKR026C, strain gcn3, stronger effect = lower value",0.775 (active)
same,normalized growth,"S. cerevisiae deletion strains, locus YKR091W, strain srl3, stronger effect = lower value",0.809 (active)
same,normalized growth,"S. cerevisiae deletion strains, locus YLL001W, strain dnm1, stronger effect = lower value",0.598 (active)
same,normalized growth,"S. cerevisiae deletion strains, locus YLL026W, stronger effect = lower value",0.808 (active)
same,normalized growth,"S. cerevisiae deletion strains, locus YLL041C, strain sdh2, stronger effect = lower value",0.815 (active)
same,normalized growth,"S. cerevisiae deletion strains, locus YLR027C, strain aat2, stronger effect = lower value",0.823 (active)
same,normalized growth,"S. cerevisiae deletion strains, locus YLR039C, strain RIC1, stronger effect = lower value",0.705
same,normalized growth,"S. cerevisiae deletion strains, locus YLR058C, strain SHM2, stronger effect = lower value",0.954
same,normalized growth,"S. cerevisiae deletion strains, locus YLR102C, strain apc9, stronger effect = lower value",0.963
same,normalized growth,"S. cerevisiae deletion strains, locus YLR113W, strain HOG1, stronger effect = lower value",0.965
same,normalized growth,"S. cerevisiae deletion strains, locus YLR221C, strain rsa3, stronger effect = lower value",0.819 (active)
same,normalized growth,"S. cerevisiae deletion strains, locus YLR258W, strain gsy2, stronger effect = lower value",0.797 (active)
same,normalized growth,"S. cerevisiae deletion strains, locus YLR262C, strain YPT6 (second series), stronger effect = lower value",0.334 (active)
same,normalized growth,"S. cerevisiae deletion strains, locus YLR262C, strain YPT6, stronger effect = lower value",0.733
same,normalized growth,"S. cerevisiae deletion strains, locus YLR268W, strain sec22, stronger effect = lower value",0.879 (active)
same,normalized growth,"S. cerevisiae deletion strains, locus YLR320W, strain mms22, stronger effect = lower value",0.741 (active)
same,normalized growth,"S. cerevisiae deletion strains, locus YLR330W, strain CHS5, stronger effect = lower value",0.948
same,normalized growth,"S. cerevisiae deletion strains, locus YLR342W, strain FKS1 (second series), stronger effect = lower value",0.844
same,normalized growth,"S. cerevisiae deletion strains, locus YLR342W, strain FKS1, stronger effect = lower value",0.727 (active)
same,normalized growth,"S. cerevisiae deletion strains, locus YLR357W, strain rsc2, stronger effect = lower value",0.837 (active)
same,normalized growth,"S. cerevisiae deletion strains, locus YLR370C, strain arc18, stronger effect = lower value",0.806 (active)
same,normalized growth,"S. cerevisiae deletion strains, locus YLR371W, strain rom2, stronger effect = lower value",0.939
same,normalized growth,"S. cerevisiae deletion strains, locus YLR384C, strain iki3, stronger effect = lower value",0.818 (active)
same,normalized growth,"S. cerevisiae deletion strains, locus YLR418C, strain cdc73, stronger effect = lower value",1.03
same,normalized growth,"S. cerevisiae deletion strains, locus YML016C, strain PPZ1, stronger effect = lower value",0.958
same,normalized growth,"S. cerevisiae deletion strains, locus YML032C, strain rad52, stronger effect = lower value",0.906
same,normalized growth,"S. cerevisiae deletion strains, locus YML120C, strain ndi1, stronger effect = lower value",0.759 (active)
same,normalized growth,"S. cerevisiae deletion strains, locus YML124C, strain tub3, stronger effect = lower value",0.935
same,normalized growth,"S. cerevisiae deletion strains, locus YMR058W, strain fet3, stronger effect = lower value",0.651 (active)
same,normalized growth,"S. cerevisiae deletion strains, locus YMR078C, strain ctf18, stronger effect = lower value",0.921
same,normalized growth,"S. cerevisiae deletion strains, locus YMR125W, strain sto1, stronger effect = lower value",0.884 (active)
same,normalized growth,"S. cerevisiae deletion strains, locus YMR129W, stronger effect = lower value",0.773 (active)
same,normalized growth,"S. cerevisiae deletion strains, locus YMR205C, strain PFK2, stronger effect = lower value",0.837 (active)
same,normalized growth,"S. cerevisiae deletion strains, locus YMR223W, strain ubp8, stronger effect = lower value",0.864 (active)
same,normalized growth,"S. cerevisiae deletion strains, locus YMR231W, strain pep5, stronger effect = lower value",0.791 (active)
same,normalized growth,"S. cerevisiae deletion strains, locus YMR263W, strain SAP30, stronger effect = lower value",1.01
same,normalized growth,"S. cerevisiae deletion strains, locus YMR307W, strain GAS1, stronger effect = lower value",0.721
same,normalized growth,"S. cerevisiae deletion strains, locus YNL067W, strain RPL9B, stronger effect = lower value",0.989
same,normalized growth,"S. cerevisiae deletion strains, locus YNL071W, strain lat1, stronger effect = lower value",0.837 (active)
same,normalized growth,"S. cerevisiae deletion strains, locus YNL128W, strain TEP1, stronger effect = lower value",0.945
same,normalized growth,"S. cerevisiae deletion strains, locus YNL153C, strain GIM3, stronger effect = lower value",0.965
same,normalized growth,"S. cerevisiae deletion strains, locus YNL183C, strain NPR1, stronger effect = lower value",0.914
same,normalized growth,"S. cerevisiae deletion strains, locus YNL209W, strain ssb2, stronger effect = lower value",0.715 (active)
same,normalized growth,"S. cerevisiae deletion strains, locus YNL233W, strain BNI4, stronger effect = lower value",0.964
same,normalized growth,"S. cerevisiae deletion strains, locus YNL248C, strain rpa49, stronger effect = lower value",0.974
same,normalized growth,"S. cerevisiae deletion strains, locus YNL250W, strain rad50, stronger effect = lower value",0.897 (active)
same,normalized growth,"S. cerevisiae deletion strains, locus YNL271C, strain bni1, stronger effect = lower value",0.892 (active)
same,normalized growth,"S. cerevisiae deletion strains, locus YNL298W, strain CLA4, stronger effect = lower value",0.914
same,normalized growth,"S. cerevisiae deletion strains, locus YNL307C, strain MCK1, stronger effect = lower value",0.904 (active)
same,normalized growth,"S. cerevisiae deletion strains, locus YNL322C, strain KRE1 (second series), stronger effect = lower value",0.791 (active)
same,normalized growth,"S. cerevisiae deletion strains, locus YNL322C, strain KRE1, stronger effect = lower value",0.934
same,normalized growth,"S. cerevisiae deletion strains, locus YNR049C, strain mso1, stronger effect = lower value",0.772 (active)
same,normalized growth,"S. cerevisiae deletion strains, locus YNR052C, strain pop2, stronger effect = lower value",0.918
same,normalized growth,"S. cerevisiae deletion strains, locus YOL006C, strain TOP1, stronger effect = lower value",0.29 (active)
same,normalized growth,"S. cerevisiae deletion strains, locus YOL012C, strain htz1",1.37
same,normalized growth,"S. cerevisiae deletion strains, locus YOL147C, strain pex11, stronger effect = lower value",0.953
same,normalized growth,"S. cerevisiae deletion strains, locus YOR001W, strain rrp6, stronger effect = lower value",0.864 (active)
same,normalized growth,"S. cerevisiae deletion strains, locus YOR061W, strain CKA2, stronger effect = lower value",0.953
same,normalized growth,"S. cerevisiae deletion strains, locus YOR069W, strain VPS5, stronger effect = lower value",0.934
same,normalized growth,"S. cerevisiae deletion strains, locus YOR070C, strain gyp1, stronger effect = lower value",0.821 (active)
same,normalized growth,"S. cerevisiae deletion strains, locus YOR080W, strain dia2, stronger effect = lower value",0.789 (active)
same,normalized growth,"S. cerevisiae deletion strains, locus YOR083W, strain WHI5, stronger effect = lower value",0.772 (active)
same,normalized growth,"S. cerevisiae deletion strains, locus YOR106W, strain vam3, stronger effect = lower value",0.595 (active)
same,normalized growth,"S. cerevisiae deletion strains, locus YOR136W, strain idh2, stronger effect = lower value",0.928
same,normalized growth,"S. cerevisiae deletion strains, locus YOR144C, strain elg1, stronger effect = lower value",0.933 (active)
same,normalized growth,"S. cerevisiae deletion strains, locus YOR184W, strain ser1, stronger effect = lower value",0.894
same,normalized growth,"S. cerevisiae deletion strains, locus YOR231W, strain MKK1, stronger effect = lower value",0.966
same,normalized growth,"S. cerevisiae deletion strains, locus YOR265W, strain rbl2, stronger effect = lower value",0.822 (active)
same,normalized growth,"S. cerevisiae deletion strains, locus YOR270C, strain vph1, stronger effect = lower value",0.294 (active)
same,normalized growth,"S. cerevisiae deletion strains, locus YOR290C, strain snf2, stronger effect = lower value",0.778 (active)
same,normalized growth,"S. cerevisiae deletion strains, locus YOR316C, strain cot1, stronger effect = lower value",0.968
same,normalized growth,"S. cerevisiae deletion strains, locus YPL051W, strain arl3, stronger effect = lower value",0.657 (active)
same,normalized growth,"S. cerevisiae deletion strains, locus YPL055C, strain LGE1, stronger effect = lower value",1.05
same,normalized growth,"S. cerevisiae deletion strains, locus YPL078C, strain atp4, stronger effect = lower value",0.678 (active)
same,normalized growth,"S. cerevisiae deletion strains, locus YPL106C, strain sse1, stronger effect = lower value",0.816 (active)
same,normalized growth,"S. cerevisiae deletion strains, locus YPL240C, strain hsp82, stronger effect = lower value",0.825 (active)
same,normalized growth,"S. cerevisiae deletion strains, locus YPL241C, strain CIN2, stronger effect = lower value",0.925 (active)
same,normalized growth,"S. cerevisiae deletion strains, locus YPL256C, strain CLN2, stronger effect = lower value",1.02
same,normalized growth,"S. cerevisiae deletion strains, locus YPR119W, strain clb2, stronger effect = lower value",0.967
same,normalized growth,"S. cerevisiae deletion strains, locus YPR141C, strain kar3, stronger effect = lower value",0.839 (active)
same,normalized growth,"S. cerevisiae deletion strains, locus YPR163C, strain tif3, stronger effect = lower value",0.957
same,normalized growth,"S. cerevisiae deletion strains, locus YPR167C, strain met16, stronger effect = lower value",0.937
same,normalized growth,"S. cerevisiae deletion strains, strain wtn01, stronger effect = lower value",0.951
same,normalized growth,"S. cerevisiae strains, strain wild type, stronger effect = lower value",0.934
